In PubChem BioAssay (NCATS):
Several values for one entry are separate records, joined by “and”; a condition that tells them apart may be missing. Equal entries are not always repeated. Inconclusive results are not listed. Unmarked numbers belong to inactive results. Activity calls are given as the source filed them. Calls come from the whole dose curve; as a rule, active = well fitted curve in the direction sought with a large enough effect; inconclusive = small, poorly fitted or top-dose-only effect, or another doubt; inactive = no such curve, though single readings can be large; an effect the other way counts as inactive or inconclusive.

Key:
[1] = Viability qHTS for spleen associated tyrosine kinase inhibitor (SYKi) naive MV4-11 cells (AID 1963823); note: nearly all actives have a fitted effect of over 40% in size
In short: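 SYKi-naive MV4-11 AML cells, 500 per well, were exposed to library compounds for 72 hr at 37 C, 5% CO2. Viability was then read by CellTiter-Glo luminescence after 10 min at room temperature.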

[2] = Viability qHTS for spleen associated tyrosine kinase inhibitor (SYKi) drug resistant MV4-11 cells (AID 1963824); note: nearly all actives have a fitted effect of over 35% in size
In short: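 SYK inhibitor-resistant MV4-11 AML cells, 500 per well, added to predispensed compounds and incubated 72 hr at 37 C, 5% CO2. Viability measured by CellTiter-Glo luminescence after 10 min at room temperature.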

[3] = Quantitative highthroughput screen to assess conditional lethalithy of NOMO1 cells grown in RPMI1640 with dialyzed fetal bovine serum (RPMI+ds) (AID 1963877); note: nearly all actives have a fitted effect of over 30% in size;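 for Viability: series mostly up to about 46 µM; 100% = DMSO control wells and 0% = empty wells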
In short: (§1)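 Each medium arm—HPLM with 10% dialyzed FBS, or RPMI1640 with 5 mM glucose and 10% untreated or dialyzed FBS—was screened against an 11-point, 3-fold compound titration for 48 h at 37 °C, with CellTiter-Glo luminescence as endpoint.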

[4] = Quantitative highthroughput screen to assess conditional lethalithy of SEM cells grown in Human Plasma-Like Medium with dialyzed fetal bovine serum (HPLM+ds) (AID 1963882); note: nearly all actives have a fitted effect of over 35% in size
In short: as §1

[5] = Quantitative highthroughput screen to assess conditional lethalithy of SEM cells grown in RPMI1640 with unreated serum (RPMI+s) (AID 1963883); note: nearly all actives have a fitted effect of over 35% in size;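 for Viability: 100% = DMSO wells and 0% = empty wells without cells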
In short: as §1

[6] = Cellular viability qHTS for adrenocortical cancer (ACC) cell line SW-13 (AID 1963989); settings: SW-13 ACC cells viability, CellTiter-Glo, 48 h; activity (max response): active compounds read low; note: nearly all actives have a fitted effect of over 65% in size;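 for activity (max response): cells grown in serum-free medium with ITS supplement; % is set by controls: 0 for no effect and ±100 for the full control effect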
In short: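 Here, serum-free SW-13 cultures were dosed up to 46 uM. Following 48 h, ATP-dependent luminescence (CellTiter-Glo) reported viable cells, and logistic modeling produced IC50 values.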

[7] = Cellular viability qHTS for adrenocortical cancer (ACC) cell line NCI-H295R (AID 1963990); note: nearly all actives have a fitted effect of over 60% in size
In short: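 Viability of NCI-H295R after 48 h of treatment (final up to 46 uM) measured through cellular ATP luminescence.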

[8] = Quantitative highthroughput screen to assess conditional lethalithy of P12 Ichikawa cells grown in Human Plasma-Like Medium with dialyzed fetal bovine serum (HPLM+ds) (AID 1963879); settings: Potency: viability; note: nearly all actives have a fitted effect of over 35% in size; for Viability: series mostly up to about 46 µM
In short: as §1

[9] = Quantitative highthroughput screen to assess conditional lethalithy of SEM cells grown in RPMI1640 with dialyzed fetal bovine serum (RPMI+ds) (AID 1963884); note: nearly all actives have a fitted effect of over 35% in size;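 for Viability: series mostly up to about 46 µM; 100% = DMSO control wells and 0% = empty wells without cells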
In short: as §1

[10] = Quantitative highthroughput screen to assess conditional lethalithy of P12 Ichikawa cells grown in RPMI1640 with untreated serum (RPMI+s) (AID 1963881); settings: Potency: viability; note: nearly all actives have a fitted effect of over 35% in size;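 for Viability: series mostly up to about 46 µM; 100% = DMSO wells and 0% = empty wells without cells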
In short: as §1

[11] = Quantitative highthroughput screen to assess conditional lethalithy of P12 Ichikawa cells grown in RPMI1640 with dialyzed fetal bovine serum (RPMI+ds) (AID 1963880); settings: Potency: P12-Ichikawa viability; note: nearly all actives have a fitted effect of over 35% in size;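 for Viability: 100% = DMSO wells and 0% = empty wells on each plate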
In short: as §1

[12] = Quantitative highthroughput screen to assess conditional lethalithy of NOMO1 cells grown in Human Plasma-Like Medium with dialyzed fetal bovine serum (HPLM+ds) (AID 1963878); note: nearly all actives have a fitted effect of over 35% in size;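 for Viability: 100% = DMSO wells and 0% = empty wells on each plate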
In short: as §1
Potency is the fitted concentration of half-maximal effect.

| Structure (SMILES) | Potency [1] | Potency [2] | Potency [3] | Potency [4] | Potency [5] | Potency [6] | Potency [7] | Potency [8] | Potency [9] | Potency [10] | Potency [11] | Potency [12] | activity (max response) [6] |
| --- | --- | --- | --- | --- | --- | --- | --- | --- | --- | --- | --- | --- | --- |
| C1CCC(C(CC2CCCCN2)C2CCCCC2)CC1 (centres undefined) | 2.95 µM (active) | 2.95 µM (active) | 23.5 µM (active) | 14.8 µM (active) | 11.8 µM (active) | 7.08 µM (active) | 7.08 µM (active) | – | – | – | – | – | – |
| COc1cc(CCc2cc(NC(=O)c3ccc(N4C[C@@H](C)N[C@@H](C)C4)cc3)n[nH]2)cc(OC)c1 | 1.18 µM (active) | 1.64 µM (active) | 18.7 µM (active) | 5.26 µM (active) | 4.69 µM (active) | 28.2 µM (active) | 17.8 µM (active) | 20.9 µM (active) | – | – | – | – | – |
| CCn1c(-c2nonc2N)nc2c(C#CC(C)(C)O)ncc(OC[C@H]3CCCNC3)c21 | 16.6 µM (active) | 7.42 µM (active) | inactive | 18.7 µM (active) | 23.5 µM (active) | 28.2 µM (active) | 17.8 µM (active) | 0.0526 µM (active) | 14.8 µM (active) | – | – | – | – |
| CCN(CCO)CCCOc1ccc2c(Nc3cc(CC(=O)Nc4cccc(F)c4)[nH]n3)ncnc2c1 | 0.0411 µM (active) | 0.186 µM (active) | 0.105 µM (active) | 0.296 µM (active) | 0.264 µM (active) | 20 µM (active) | – | 0.166 µM (active) | 0.235 µM (active) | 0.148 µM (active) | – | – | – |
| CC(C)C[C@@H](C(=O)N[C@H](C(=O)OC1CCCC1)c1ccccc1)[C@H](O)C(=O)NO | 0.372 µM (active) | 0.0742 µM (active) | 23.5 µM (active) | – | – | – | 25.1 µM (active) | 20.9 µM (active) | – | – | – | – | – |
| C=CC(=O)Nc1cccc(Oc2nc(Nc3ccc(N4CCN(C)CC4)cc3)ncc2Cl)c1 | 0.206 µM (active) | 517 nM (active) and 525 nM (active) | 5.9 µM (active) | 2.35 µM (active) | 0.833 µM (active) | 1.26 µM (active) | 2.51 µM (active) | – | 1.87 µM (active) | – | – | – | – |
| CCC(C(=O)O)C1CCC(C)C(C(C)C(O)C(C)C(=O)C(CC)C2OC3(C=CC(O)[C@@]4(CC[C@](C)(C5CC[C@@](O)(CC)C(C)O5)O4)O3)C(C)CC2C)O1 (some centres undefined) | 0.332 µM (active) | 0.417 µM (active) | 1.18 µM (active) | – | 1.66 µM (active) | 2.82 µM (active) | 0.708 µM (active) | – | – | – | – | – | – |
| Nc1nc(=S)c2[nH]cnc2[nH]1 | 0.934 µM (active) | 1.05 µM (active) | 7.43 µM (active) | – | – | 3.26 µM (active) and 2.82 µM (active) | 731 nM (active) and 1.12 µM (active) | – | – | 20.9 µM (active) | 14.8 µM (active) | – | – |
| CN(C)CCCN=c1c2ccccc2n(C)c2[nH]c(=O)n(C)c(=O)c12 | 5.9 µM (active) | 8.33 µM (active) | 20.9 µM (active) | 11.8 µM (active) | 10.5 µM (active) | 25.1 µM (active) | 28.2 µM (active) | 26.4 µM (active) | 9.35 µM (active) | 18.7 µM (active) | 18.7 µM (active) | – | – |
| COc1cccc2c1C(=O)c1c(O)c3c(c(O)c1C2=O)C[C@@](O)(C(=O)CO)C[C@@H]3O[C@H]1C[C@H](N)[C@H](OC2CCCCO2)[C@H](C)O1 (some centres undefined) | 105 nM (active) and 74.2 nM (active) | 118 nM (active) and 59 nM (active) | inactive | – | – | 3.16 µM (active) and 5.01 µM (active) | 794 nM (active) and 8.91 µM (active) | inactive | – | inactive | inactive | – | – |
| COc1cc(C)c(Sc2cnc(NC(=O)c3ccc(CNC(C)C(C)(C)C)cc3)s2)cc1C(=O)N1CCN(C(C)=O)CC1 (centres undefined) | 2.63 µM (active) | 3.32 µM (active) | 20.9 µM (active) | 4.18 µM (active) | 4.18 µM (active) | – | 8.91 µM (active) | – | 3.32 µM (active) | – | – | 23.5 µM (active) | – |
| Nc1nc(Nc2ccc(S(N)(=O)=O)cc2)nn1C(=O)c1c(F)cccc1F | 1.16 µM (active) and 1.86 µM (active) | 1.03 µM (active) and 1.48 µM (active) | 16.6 µM (active) | 8.33 µM (active) | 10.5 µM (active) | 3.55 µM (active) | 15.8 µM (active) | – | 9.35 µM (active) | – | – | 18.7 µM (active) | – |
| OC[C@H](Cc1ccccc1)Nc1nc(Oc2ccc3c(c2)CCC3)nc2c1ncn2Cc1ccc(-c2ccccc2)cc1 | 13.2 µM (active) | 10.5 µM (active) | inactive | – | inactive | – | – | – | inactive | inactive | – | inactive | -12.9% |
| Cn1c(=O)n(-c2ccc(C(C)(C)C#N)cc2)c2c3cc(-c4cnc5ccccc5c4)ccc3ncc21 | 0.027 µM (active) | 164 nM (active) and 60.5 nM (active) | 0.296 µM (active) | 0.235 µM (active) | 0.166 µM (active) | – | 0.0751 µM (active) | 1.05 µM (active) | 0.372 µM (active) | 2.09 µM (active) | 1.66 µM (active) | – | – |
| CC(C)(O)CNc1nc(Nc2ccnc(C(F)(F)F)c2)nc(-c2cccc(C(F)(F)F)n2)n1 | 14.8 µM (active) | 14.8 µM (active) | – | – | – | – | – | 2.95 µM (active) | 3.31 µM (active) | 2.95 µM (active) | 2.95 µM (active) | – | – |
